# Screen size: about 290,000 compounds; about 570 (0.2%) were called active. Inconclusive results (about 1%) are left out. No stated cut-off is given here; in the data, active means inhibition mostly above about 51% (no sharp cut-off); inconclusive means no clear call, values can overlap the other calls; inactive means mostly below about 53%. Only a selection was taken, and actives are over-represented in it overall.
# Target: Voltage-dependent N-type calcium channel subunit alpha-1B (Homo sapiens) (UniProt Q00975)
# Assay: inhibitors of Mint1-CaV2.2 protein interaction, biochemical, HTRF (AID 2073)
# Conditions: at 20 µM, stronger effect = higher value
# Sequence of Voltage-dependent N-type calcium channel subunit alpha-1B (Homo sapiens) (Q00975 whole entry, looked up): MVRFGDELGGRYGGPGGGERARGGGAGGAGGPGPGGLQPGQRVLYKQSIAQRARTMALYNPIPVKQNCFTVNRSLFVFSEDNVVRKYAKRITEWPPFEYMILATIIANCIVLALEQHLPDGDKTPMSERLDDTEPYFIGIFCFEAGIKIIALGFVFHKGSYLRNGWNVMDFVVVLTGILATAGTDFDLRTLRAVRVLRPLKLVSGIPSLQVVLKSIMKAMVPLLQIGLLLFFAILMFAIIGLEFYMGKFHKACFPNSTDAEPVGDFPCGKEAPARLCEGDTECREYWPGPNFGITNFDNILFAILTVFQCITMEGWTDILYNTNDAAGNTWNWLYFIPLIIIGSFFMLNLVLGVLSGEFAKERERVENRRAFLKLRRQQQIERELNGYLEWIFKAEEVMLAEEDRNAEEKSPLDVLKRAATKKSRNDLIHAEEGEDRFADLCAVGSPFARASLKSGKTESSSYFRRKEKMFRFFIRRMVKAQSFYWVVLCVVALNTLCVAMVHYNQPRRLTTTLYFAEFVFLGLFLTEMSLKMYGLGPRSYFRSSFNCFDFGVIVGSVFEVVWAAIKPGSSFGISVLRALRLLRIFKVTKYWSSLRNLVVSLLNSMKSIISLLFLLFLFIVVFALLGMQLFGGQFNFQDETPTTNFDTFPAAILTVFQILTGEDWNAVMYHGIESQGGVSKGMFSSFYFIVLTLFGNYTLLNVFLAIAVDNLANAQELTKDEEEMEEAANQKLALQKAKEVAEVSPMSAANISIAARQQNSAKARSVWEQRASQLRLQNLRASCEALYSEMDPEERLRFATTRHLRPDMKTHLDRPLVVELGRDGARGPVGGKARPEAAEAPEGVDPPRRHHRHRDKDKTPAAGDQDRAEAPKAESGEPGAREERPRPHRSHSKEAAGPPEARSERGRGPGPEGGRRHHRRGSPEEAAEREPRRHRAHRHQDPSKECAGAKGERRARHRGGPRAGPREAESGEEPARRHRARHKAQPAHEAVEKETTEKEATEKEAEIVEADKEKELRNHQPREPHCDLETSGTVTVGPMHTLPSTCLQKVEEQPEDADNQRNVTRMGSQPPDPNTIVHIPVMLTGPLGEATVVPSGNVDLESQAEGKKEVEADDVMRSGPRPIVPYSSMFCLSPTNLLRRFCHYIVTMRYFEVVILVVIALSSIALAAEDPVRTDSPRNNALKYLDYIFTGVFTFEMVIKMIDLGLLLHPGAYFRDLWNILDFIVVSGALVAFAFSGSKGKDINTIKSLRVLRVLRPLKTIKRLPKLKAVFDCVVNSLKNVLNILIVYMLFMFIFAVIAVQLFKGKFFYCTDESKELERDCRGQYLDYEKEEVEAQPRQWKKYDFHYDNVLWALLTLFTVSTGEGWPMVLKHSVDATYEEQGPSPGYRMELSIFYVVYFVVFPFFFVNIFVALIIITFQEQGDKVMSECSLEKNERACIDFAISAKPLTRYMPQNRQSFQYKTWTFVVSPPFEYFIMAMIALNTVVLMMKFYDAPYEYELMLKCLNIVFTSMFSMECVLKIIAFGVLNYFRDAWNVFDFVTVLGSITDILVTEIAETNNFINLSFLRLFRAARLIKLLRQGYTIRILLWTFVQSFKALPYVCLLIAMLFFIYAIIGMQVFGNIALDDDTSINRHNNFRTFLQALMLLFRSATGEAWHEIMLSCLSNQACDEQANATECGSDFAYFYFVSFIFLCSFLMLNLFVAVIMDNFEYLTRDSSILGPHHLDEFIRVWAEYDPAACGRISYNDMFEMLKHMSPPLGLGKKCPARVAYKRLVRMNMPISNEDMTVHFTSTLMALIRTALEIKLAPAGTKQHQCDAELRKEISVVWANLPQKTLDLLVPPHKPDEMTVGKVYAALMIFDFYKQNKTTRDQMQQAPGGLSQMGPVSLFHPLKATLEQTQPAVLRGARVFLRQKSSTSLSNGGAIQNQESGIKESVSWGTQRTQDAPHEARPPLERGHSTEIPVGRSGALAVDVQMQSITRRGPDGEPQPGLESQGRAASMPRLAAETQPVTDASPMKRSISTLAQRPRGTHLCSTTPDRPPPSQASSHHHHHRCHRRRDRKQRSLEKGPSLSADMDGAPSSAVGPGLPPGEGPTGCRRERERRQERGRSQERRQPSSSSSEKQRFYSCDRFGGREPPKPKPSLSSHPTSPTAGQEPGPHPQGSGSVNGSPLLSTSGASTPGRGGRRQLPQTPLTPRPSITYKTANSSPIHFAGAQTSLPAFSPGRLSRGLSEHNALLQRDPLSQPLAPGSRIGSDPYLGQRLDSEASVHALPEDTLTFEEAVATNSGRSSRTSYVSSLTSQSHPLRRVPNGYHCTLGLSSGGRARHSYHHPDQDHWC
SMILES,inhibition,inhibition (measured here: average of repeat tests)
O=C1c2ccccc2C(=O)N1c1ccc(-c2nc3ccccc3o2)cc1,67.9% (active),–
COc1ccc2oc(=Nc3ccccc3)c(-c3nc4ccccc4[nH]3)cc2c1,37.9% (inactive),–
O=C(Nc1ccc(Cl)cc1)N1CCOC12CCCCC2,-2.6% (inactive),–
CCC(C(=O)N1CCOCC1)n1nc(C)c2sc3ccccc3c2c1=O (stereo not drawn),12.1% (inactive),–
CCc1nnc(NC(=O)C2CC(=O)N(c3ccc4c(c3)OCCO4)C2)s1 (stereo not drawn),3% (inactive),–
N#Cc1cnc(NOCc2ccc(Cl)cc2)nc1,9.4% (inactive),–
O=C(NCc1ccccc1)c1sc(=S)n2c1[nH]c(=O)c1ccccc12,-8.6% (inactive),–
CC1=CCC2C(=O)N(c3ccc(C)cc3)C(=O)C2C1 (stereo not drawn),6.6% (inactive),–
Oc1ccccc1Cn1nnc2ccccc21,7.1% (inactive),–
CC1CCCN(C(=O)c2ccc3c(c2NCCO)C(=O)c2ccccc2C3=O)C1 (stereo not drawn),-10.5% (inactive),–
NS(=O)(=O)c1ccc(N=Nc2c(O)c(C(=O)O)cc3ccccc23)cc1,20.5% (inactive),–
CNC(=O)c1c(O)c2cccc3c2n(c1=O)CCC3,22.2% (inactive),–
CCOc1ccc(CCNC(=O)CSc2nnnn2C)cc1OCC,0% (inactive),–
CC(/C=N/NC(=O)c1cc(-c2ccc(Cl)cc2)nc2ccccc12)=C\c1ccco1,37.8% (inactive),–
O=C(NCCc1c[nH]c2ccccc12)C(F)(F)C(F)F,-6.3% (inactive),–
CC(=O)N1CCC(C(=O)N2CCN(S(=O)(=O)c3cccs3)CC2)CC1,0.1% (inactive),–
CN1/C(=C/C(=O)C2CC2)C(C)(C)c2ccccc21,3.3% (inactive),–
COc1cccc(OC)c1C(=O)Nc1cccnc1,-4.9% (inactive),–
Cc1cc(N)n2nc(C(F)(F)F)nc2n1,-3.1% (inactive),–
O=C(O)CCCCCCCC(=O)O,0.9% (inactive),–
COc1cccc(CC(Cc2nc3ccccc3[nH]2)c2nc3ccccc3[nH]2)c1 (stereo not drawn),4.4% (inactive),–

SMILES,inhibition,inhibition (measured here: average of repeat tests)
CC(C)c1csc(CN2CCN(Cc3ccccc3)C(CCO)C2)n1 (stereo not drawn),11.5% (inactive),–
Cc1ncc(CO)c(/C=N/NC(=S)Nc2ccc(C(C)C)cc2)c1O,16.5% (inactive),–
COC(=O)c1c(C)oc(C)c1S(=O)(=O)N(Cc1ccccc1)C(C)C,-16.1% (inactive),–
Cc1ccc(C2=CSC3=NNC4(CCCCC4)NN23)cc1,8.9% (inactive),–
Nc1c(C(=O)NCC2CCCO2)sc2nc3c(c(-c4ccco4)c12)CC/C3=C\c1ccco1 (stereo not drawn),86.1% (active),–
COC(=O)Cn1c(C)nc2c(sc3nc(C)cc(C)c32)c1=O,7.1% (inactive),–
N/C(Cc1ccc(Cl)c(Cl)c1)=N\OC(=O)c1ccc(Br)o1,5.1% (inactive),–
CCOC(=O)c1ccc(N=c2scc(C)n2CC)cc1,3.7% (inactive),–
COc1cc(/C=C(\C#N)c2nc3ccccc3s2)cc([N+](=O)[O-])c1O,40.5% (inactive),–
COCCn1c(=NC(=O)c2cc(Cl)sc2Cl)sc2cc(S(N)(=O)=O)ccc21,38.7% (inactive),–
O=C(COC(=O)c1cnccn1)Nc1ccc(Cl)cc1,3.8% (inactive),–
CCCc1[nH]c(=O)c(C#N)c2c1COC(C)(C)C2,-5.3% (inactive),–
CCOC(=O)c1ccc(N2C(=O)c3n[nH]c(-c4ccco4)c3C2c2ccc([N+](=O)[O-])cc2)cc1 (stereo not drawn),71.1% (active),–
O=S(=O)(c1ccc(-c2csc(Nc3ccc(Br)cc3)n2)cc1)N1CCCC1,-7.1% (inactive),–
C/C(=N\NC(=O)c1ccccc1Cl)c1ccccn1,16.3% (inactive),–
CCCC(=O)c1cc2cc(Cl)ccc2oc1=O,-2.8% (inactive),–
Oc1c(Br)cc(C=Nc2ccc3nc(-c4ccccc4)[nH]c3c2)c(O)c1Br,83.1% (active),–
COc1ccc(Br)cc1C1CC(=O)N2CN(Cc3ccccc3)CSC2=C1C#N (stereo not drawn),93.2% (active),–
O=C1CC(c2ccco2)Cc2nc(Nc3ccc(F)cc3)ncc21 (stereo not drawn),6.4% (inactive),–
CNC(=S)NNC(=O)Cc1ccc(OC)c(OC)c1,-18.7% (inactive),–
CCn1c(SCc2ccc(C)cc2)nnc1-c1cnccn1,1.9% (inactive),–

SMILES,inhibition,inhibition (measured here: average of repeat tests)
O=c1cnnc(Nc2cccc(C(F)(F)F)c2)[nH]1,2.4% (inactive),–
CN(C(=S)Nc1ccc(SC(F)F)cc1)c1ccc(O)cc1,56.1% (active),–
COc1ccc(-c2nnc(SCC(=O)NCCc3ccccc3)o2)cc1,2.1% (inactive),–
CCN1C(=O)/C(=C/C=C2/Sc3ccc4ccccc4c3N2CCO)SC1=S,74.6% (active),–
O=C(CC1NCCNC1=O)Nc1cccc([N+](=O)[O-])c1 (stereo not drawn),-6.8% (inactive),–
CC1(C)Cc2nc3sc(C(=O)O)c(N)c3cc2CS1,54.6% (active),–
CCNc1nc(-c2cc(C)n(Cc3ccco3)c2C)cs1,71.4% (inactive),-8.8%
COc1ccc(/C=C/C(=O)N/C(=C\c2ccco2)C(=O)NCCc2nc3ccccc3[nH]2)cc1,4.5% (inactive),–
Cc1cccc(/C=N/N2CCN(c3ccccc3)CC2)c1,-12.6% (inactive),–
Cc1cccc(C)c1-n1c(C)nn(CC2CC2)c1=O,-5.7% (inactive),–
CC(C)(C)OC(=O)N/N=C/c1cc(N=Nc2ccccc2)ccc1O,3.5% (inactive),–
O=C(Nc1ccccc1Cl)c1ccccc1,23.6% (inactive),–
Cc1ccc(S(=O)(=O)c2cnc3cc(C)nn3c2N)cc1,9.4% (inactive),–
COc1ccc(N2CCN(CCNC(=O)Nc3cccc(C)c3C)CC2)cc1,0.6% (inactive),–
CNC(=S)NNC(=O)c1c(C)nc2cc(C)ccn12,0.7% (inactive),–
CC(C)Oc1cccc(C(=O)C2CCCN(C(=O)c3ccsc3)C2)c1 (stereo not drawn),-8.4% (inactive),–
O=C(COc1ccc(Br)cc1Cl)c1ccc[nH]1,24.7% (inactive),–
O=C1CCCN1c1cc(Cl)ccc1Cl,-4.5% (inactive),–
c1coc(C2=Nc3cccc4cccc(c34)N2)c1,54.2% (active),–
CCOc1cccc(NC(=O)c2cccc(F)c2)c1,2.7% (inactive),–

# From PubChem BioAssay AID2073 (Sanford-Burnham Center for Chemical Genomics, 2009)
